Molecules are shown by their SMILES. The whole screen tested about 150,000 compounds, of which about 540 (0.36%) showed an effect of 50% or more. Shown is part of a subset that was picked to be rich in strong results.

In this assay the test system is Plasmodium falciparum. Description: Primary screen in NF54 nanoGlo assay, in single point, at 2uM, 72h; a lower Z score goes with more inhibition. The class given is functional, Erythrocyte. The following applies: timepoint 72 hour.
As to `CC(C)N(CC(=O)Nc1nccs1)Cc1ccccn1`, the % Inhibition (usually the relative decrease from the control value, in per cent) was 65% and the Z score is given as -10.08.

Consider `O=C1[C@@H]2C(c3ccccc3Cl)=NO[C@@H]2C(=O)N1c1ccc2ccccc2c1`, for which the “% Inhibition” value is reported as -9% and the Z score was 1.2.

In the case of `O=c1[nH]c2ccsc2c(=O)n1CCc1ccccc1`, the “% Inhibition” value came out at 33% and the Z score is given as -4.74.

Turning to `CN1CC[C@H](c2nc3cc(F)ccc3[nH]2)C1`, the “% Inhibition” value is given as -1% and the Z score is listed as 0.12.

In the case of `O=C(NCC1CCOCC1)c1ccc(-c2ccc(Cl)cn2)cc1`, the “% Inhibition” value is 7% and the Z score was determined as -1.01.

With `C#CCCCCC(=O)Nc1ccc(C#N)cn1`, the “% Inhibition” value is 4% and the Z score is listed as -0.84.

On to `COc1ccc(CCNC(=O)c2cnn3c4c(cnc23)C[C@@H](C)CC4)cc1OC`, for which the “% Inhibition” value was determined as 61% and the Z score is reported as -4.54.

Turning to `Cc1ccc2nc(-c3cnoc3C)cn2c1`, the “% Inhibition” value is recorded as 0% and the Z score worked out at 0.04.

On to `COc1ccc(F)c(-c2cc(N)nc(N(C)C)n2)c1`, for which the “% Inhibition” value was found to be -15% and the Z score was 2.16.

For `Cc1oc(-c2ccn[nH]2)cc1S(=O)(=O)Nc1ccc(F)c(Cl)c1`, the “% Inhibition” value is 37% and the Z score is reported as -0.01.

For `COc1ccccc1CN1Cc2ccccc2O[C@@H](C)C1=O`, the “% Inhibition” value is reported as -5% and the Z score is 0.61.

In the case of `Cc1cnn(C)c1CN1CCOC[C@H]1c1nc(-c2ccccc2)no1`, the “% Inhibition” value was 16% and the Z score is on record as -2.06.

As to `N#Cc1nccnc1O[C@H]1CCCN(C(=O)NCc2ccc(Cl)cc2)C1`, the “% Inhibition” value is on record as -10% and the Z score worked out at 1.77.

As for `CC[C@H](C)[C@@H](CN(C)C)NC(=O)CCc1ccncc1`, the “% Inhibition” value is given as 20% and the Z score is -2.58.

`Cc1c(C)c2ccc(NC(=O)c3cc4ccccc4o3)cc2[nH]c1=O`: the “% Inhibition” value is on record as 93% and the Z score is on record as -7.22.

For the compound `O=C(c1nnn(-c2ccccc2Cl)c1-c1cccnc1)N1CCN(c2ccccc2)CC1`, the “% Inhibition” value stood at -8% and the Z score is 0.9.

On to `Cc1noc2ncnc(N3CCCC[C@H]3c3nccs3)c12`, for which the “% Inhibition” value is -7% and the Z score is 0.7.

With `Cc1c(C2=NO[C@H]3C(=O)N(c4ccc5ccccc5c4)C(=O)[C@@H]23)cnn1C`, the “% Inhibition” value came out at 50% and the Z score was -5.99.

With `Cc1n[nH]c(C)c1S(=O)(=O)Nc1cccc2cccnc12`, the “% Inhibition” value is on record as -2% and the Z score is on record as 0.25.

As to `Cc1cc(C)c(C(=O)NCC#C[C@@H]2CCCCO2)c(C)n1`, the “% Inhibition” value is -23% and the Z score is given as 2.49.

For the compound `C[C@@]1(NC(=O)CCc2nc(C3CCCC3)no2)CC=CCC1`, the “% Inhibition” value is -10% and the Z score stood at 1.9.

As for `CCc1c(C)nn2c(c1C)c(-c1ccccc1)[n+]1c(C)c(CC)c(C)nc21`, the “% Inhibition” value is listed as 53% and the Z score was -10.21.

For the compound `CC(C)CCn1c(=O)c(-c2ccc3ccccc3n2)cc2ccccc21`, the “% Inhibition” value is -1% and the Z score was 0.07.

Take `O=C(Cn1cnnn1)NCc1ccc2c(c1)CCC2`: the “% Inhibition” value is recorded as -44% and the Z score is given as 5.16.

For `CC(C)[C@H]1CN(C(=O)c2nc(C(F)(F)F)n3c2CCCC3)CCN1`, the “% Inhibition” value is -15% and the Z score is 1.9.

Turning to `C=CCn1ncc(-c2cn([C@@H](CC)c3cc(C)ccn3)nn2)c1C`, the “% Inhibition” value is on record as 10% and the Z score stood at -1.39.

Regarding `CCN(c1noc(C2CCN(C(=O)C(C)C)CC2)n1)C(C)C`, the “% Inhibition” value was -18% and the Z score was 2.32.

For `Nc1c(-c2nc3ccccc3[nH]2)c2nc3ccccc3nc2n1Cc1ccccc1F`, the “% Inhibition” value is 78% and the Z score was -5.76.

Regarding `CCCCCc1c(C)nc2[nH]n(-c3ccccc3)c(=O)c2c1O`, the “% Inhibition” value is 34% and the Z score is 2.26.

For `Cc1cccc2c1OCC[C@@H]2NCc1cnn(C(C)C)c1`, the “% Inhibition” value came out at 0% and the Z score is 0.

In the case of `COc1cccc(Cn2c(=O)c3sccc3n(CC(=O)Nc3ccc(N(C)C)cc3)c2=O)c1`, the “% Inhibition” value was 37% and the Z score was -1.71.

Regarding `CC(C)C(=O)N1CCc2ccc(OCc3nc(C(=O)N(C)Cc4ccccc4)cs3)cc2[C@@H]1c1ccccc1`, the “% Inhibition” value is on record as 1% and the Z score is -0.07.

Take `CC1CC(C(=O)N2CCN(C(=O)Cc3c[nH]c4ccccc34)CC2)C1` (centres undefined): the “% Inhibition” value came out at -3% and the Z score was 0.48.

On to `Cc1ccnc(Nc2ccc(N3CCNCC3)nn2)c1`, for which the “% Inhibition” value was 56% and the Z score is reported as -6.55.

Take `CN1CC[C@@H](CNC(=O)c2ccnc3c2ncn3C)[C@@H]1c1cccnc1`: the “% Inhibition” value is reported as 1% and the Z score is -0.18.

With `COc1ccc(CNCCC2C(C)CN(C)C(C)C2Cc2ccccc2)cc1` (centres undefined), the “% Inhibition” value turned out to be 55% and the Z score stood at -7.17.

Regarding `Cc1ccccc1Cn1cnc2c1c(=O)n(C1CCCC1)c(=O)n2-c1ccccc1`, the “% Inhibition” value is reported as -7% and the Z score is listed as 0.85.

Regarding `O=C(CCN(CCc1ccccc1)c1nc(C2CC2)nc2ccccc12)Nc1ccccc1`, the “% Inhibition” value is on record as 0% and the Z score was -0.06.

Consider `Cc1ccc(CNC(=O)CN2CCN(C(=O)Nc3ccc(Cl)cc3)CC2=O)o1`, for which the “% Inhibition” value is 7% and the Z score amounted to -1.32.

With `CC(C)c1cc(=O)[nH]c(-n2nc(C3CC3)cc2NC(=O)c2ccccc2C(F)(F)F)n1`, the “% Inhibition” value turned out to be 18% and the Z score is listed as -3.33.

For `c1ccc([C@@H]2CN(C3CC3)CC3(CCN(Cc4ccncc4)CC3)C2)cc1`, the “% Inhibition” value worked out at -1% and the Z score is given as 0.23.

For `CCc1nc(C)c(C(=O)N(C)Cc2csc(-c3ccccc3)n2)s1`, the “% Inhibition” value was -4% and the Z score is given as 0.61.

The values above are taken from ChEMBL document CHEMBL4888484, “Replenishing the malaria drug discovery pipeline: Screening and hit evaluation of the MMV Hit Generation Library 1 (HGL1) against asexual blood stage Plasmodium falciparum ,using a nano luciferase reporter read-out” (2022).
